Drawing on PubChem BioAssay (NCATS), this text covers Potency and activity (max response) for 31 compounds.

Test [1] can be described thus: Viability qHTS for spleen associated tyrosine kinase inhibitor (SYKi) drug resistant MV4-11 cells (AID 1963824). Further: nearly all actives have a fitted effect of over 35% in size. The procedure, abridged: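 SYK-inhibitor-resistant MV4-11 AML cells were seeded at 500 per well onto compound and cultured 72 hours (37 °C, 5% CO2). CellTiter-Glo was then added, and after 10 min at room temperature, luminescence gave viability.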
(Quantitative high-throughput screening tests each substance at several concentrations.)

Test [2] in a line: Cellular viability qHTS for adrenocortical cancer (ACC) cell line NCI-H295R (AID 1963990). Further: nearly all actives have a fitted effect of over 60% in size. The procedure, abridged:
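Adrenocortical carcinoma cells, suspended at 300 000 cells/mL in serum-free DMEM plus ITS, rested overnight before pin transfer of compound. After two days' incubation, ATP-dependent luminescence was recorded and curve-fitted.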

Test [3] can be described thus: Cellular viability qHTS for adrenocortical cancer (ACC) cell line SW-13 (AID 1963989). Further: nearly all actives have a fitted effect of over 65% in size.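 On activity (max response): cells grown in serum-free medium with ITS supplement; on the % scale 0 is the no-effect control and ±100 the full control effect.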 The note with it: SW-13 ACC cells viability, CellTiter-Glo, 48 h; activity (max response): active compounds read low. The method in brief:
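IC50 and maximal-response values come from four-parameter logistic fits of titration data. SW-13 cells in serum-free medium received compounds (up to 46 uM final) for 48 h before CellTiter-Glo luminescence.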

Several values for one entry are separate records, joined by “and”; a condition that tells them apart may be missing. Identical values can stand only once. Inconclusive results are not listed. Values without a mark were called inactive. Activity calls are given as the source filed them. The call rests on the fitted dose curve; in most records, active means well fitted curve in the direction sought with a large enough effect; inconclusive means small, poorly fitted or top-dose-only effect, or another doubt; inactive means no such curve, though single readings can be large; an effect the other way counts as inactive or inconclusive.
Potency means the concentration at half of the fitted maximal effect.

With `C1=CC2C3C=CC(C3)C2C1` (stereo not drawn), the Potency entry in test [1] and in test [2] was “inactive” in each case.
For the compound `CCNCCS(=O)(=O)NC[C@@]1(c2ccccc2)SC(NC(=O)C(C)(C)C)=NN1C(=O)C(C)(C)C`, the Potency in test [1] is 0.003 µM (active); in test [2] it was 0.316 µM (active).
On to `Cc1cc2cc(Oc3ccnc(Nc4cccc(CS(=O)(=O)NCCN(C)C)c4)n3)ccc2[nH]1`, for which the Potency in test [1] is 1.86 µM (active); in test [2], 25.1 µM (active).
For `Cc1ccc2nc(N)[nH]c(=O)c2c1Sc1ccncc1`, the Potency in test [1] was 4.61 µM (active). Moreover, the Potency result in test [2] was “inactive”.
Taken in the same sequence, the figures for `O=C(Oc1cccc2cccnc12)c1ccccc1` were “inactive” and 23.1 µM (active).
Regarding `CC(C)n1cc(-c2ccc3c(c2)N(C)CC3)c2c(NS(=O)(=O)c3ccn(C)n3)ccnc21`, in test [1], the Potency was 18.6 µM (active). For the same compound, the activity (max response) in test [3] was 9.47%. Moreover, the Potency result in test [2] is “inactive”.
For `c1cnc(N2CCN(Cc3ccc4c(c3)OCO4)CC2)nc1`, the Potency result in test [1] and in test [2] was “inactive” each time. Moreover, in test [3], the activity (max response) was 6.56%.
`CN1CCN(c2ccc(Nc3ncc4cc(C#N)c(=O)n(C5CCCC5)c4n3)cc2)CC1`: the Potency in test [1] was 0.235 µM (active). Further, in test [2], the Potency result was “inactive”.
As to `C[N+]1(CC2COC(c3ccccc3)(C3CCCCC3)O2)CCCCC1` (stereo not drawn), in test [1], the Potency is 11.9 µM (active). Further, the activity (max response) in test [3] is -27.2%. In addition, the Potency result in test [2] was “inactive”.
For the compound `CC(NN)c1ccccc1` (stereo not drawn), the Potency result in test [1] and in test [2] was “inactive” throughout. For the same compound, the activity (max response) in test [3] is -4.01%.
Take `COc1cccc2c1C(=O)c1c(O)c3c(c(O)c1C2=O)C[C@@](O)(C(C)=O)C[C@@H]3O[C@H]1C[C@H](N)[C@H](O)[C@H](C)O1`: the Potency in test [1] was 42.2 nM (active) and 18.6 nM (active); in test [2], 461 nM (active) and 2.24 µM (active).
With `O[C@@H](c1cc(C(F)(F)F)nc2c(C(F)(F)F)cccc12)[C@H]1CCCCN1`, the Potency in test [1] was 9.44 µM (active); in test [3] it was 16.4 µM (active); in test [2], 5.17 µM (active).
In the case of `O=C(O)Cn1c(C(=O)Nc2nc(-c3ccccc3Cl)cs2)cc2ccccc21`, the Potency entry in test [1] and in test [2] was “inactive” each time.
Consider `Cc1cccc(CC(=O)N2CCc3c2ccc(-c2cn(C)c4ncnc(N)c24)c3F)n1`, for which the Potency in test [1] is 2.06 µM (active). Moreover, in test [2], the Potency entry is “inactive”.
`C=CC(=O)Nc1cc(N2CCN(CC)CC2)ccc1Nc1cc(N(C)C(=O)Nc2c(Cl)c(OC)cc(OC)c2Cl)ncn1`: in test [1], the Potency is 7.42 µM (active). For the same compound, the activity (max response) in test [3] is -15%. Also, the Potency result in test [2] was “inactive”.
`C=CC(=O)Nc1cccc(C)c1Nc1ncc2cc(-c3c(Cl)c(OC)cc(OC)c3Cl)ccc2n1`: the Potency is 1.46 µM (active) in test [1] and 3.55 µM (active) in test [2].
For `CCc1nnc(NS(=O)(=O)c2ccc(N)cc2)s1`, the Potency result in test [1] and in test [2] was “inactive” each time.
For the compound `C#Cc1cccc(Nc2ncnc3cc4c(cc23)OCCOCCOCCO4)c1`, the figures for the Potency in test [1] and in test [2] were 18.6 µM (active) and 11.2 µM (active), respectively.
On to `O=C(NOCC(O)CO)c1ccc(F)c(F)c1Nc1ccc(I)cc1F` (stereo not drawn), for which the Potency in test [1] was 0.148 µM (active). The Potency entry in test [2] was “inactive”.
As for `CCNC(=O)Nc1ccc(-c2nc3c(c(N4CCOC[C@@H]4C)n2)CCN(C2COC2)C3)cc1`, the Potency in test [1] was 1.86 µM (active); in test [2] it was 3.55 µM (active).
As to `CCC(=O)c1ccc2c(c1)N(CCCN(C)C)c1ccccc1S2`, the Potency in test [1] was 21.1 µM (active); in test [2] it was 14.6 µM (active).
As to `CN(C)Cc1cccc(N=C(c2ccccc2)c2c(O)[nH]c3cc(C(N)=O)ccc23)c1`, the Potency in test [1] was 2.91 µM (active) and 1.18 µM (active). Moreover, the Potency result in test [2] is “inactive”.
In the case of `CCCCCCCCCCCCCCNCCO`, the Potency was 16.8 µM (active) in test [1] and 23.1 µM (active) in test [2].
`Cc1cc(OI)c(C(C)C)cc1-c1cc(C(C)C)c(OI)cc1C`: the Potency result in test [1] and in test [2] was “inactive” throughout.
Regarding `Cc1c(C)n(Cc2ccccc2)c2ccc(C(=O)OCCN(C)C)cc12`, the Potency is 11.9 µM (active) in test [1] and 23.1 µM (active) in test [2].
On to `COC(=O)C1=C(C)NC(C)=C(C(=O)OC(C)(C)CN(C)CCC(c2ccccc2)c2ccccc2)C1c1cccc([N+](=O)[O-])c1` (stereo not drawn), for which the Potency was 9.44 µM (active) in test [1] and 20.6 µM (active) in test [2].
For `CCN(CC)CCNc1ccc(CO)c2sc3ccccc3c(=O)c12`, the Potency is 3.76 µM (active) in test [1] and 1.03 µM (active) in test [2].
`C#C[C@]1(OC(C)=O)CC[C@H]2[C@@H]3CCC4=C[C@@H](OC(C)=O)CC[C@@H]4[C@H]3CC[C@@]21C`: the Potency in test [1] is 21.1 µM (active) and 14.6 µM (active); in test [2], 20.6 µM (active).
As to `CC[C@]12CCCN3CCc4c(n(c5ccccc45)C(=O)C1)[C@@H]32`, the Potency in test [1] was 8.41 µM (active) and 23.1 µM (active); in test [2] it was 5.8 µM (active).
Turning to `CN1CCC[C@@H]1CCO[C@](C)(c1ccccc1)c1ccc(Cl)cc1`, the Potency in test [1] is 18.8 µM (active); in test [2] it was 20.6 µM (active).
Consider `Cc1ccc(C(=O)OCc2ccc([C@@H](CN)C(=O)Nc3ccc4cnccc4c3)cc2)c(C)c1`, for which the Potency was 2.29 µM (active) in test [1] and 11.3 µM (active) in test [2].
